Experimental data reported in PubChem BioAssay (NCATS).
Where “and” joins values, the source holds several entries; their conditions need not be identical. Equal values may be shown once. Inconclusive results are not listed. Some compounds were tested as several samples or in several runs, with calls that do not always agree. Calls of active or inactive are those of the source. Calls come from the whole dose curve; as a rule, active = well fitted curve in the direction sought with a large enough effect; inconclusive = small, poorly fitted or top-dose-only effect, or another doubt; inactive = no such curve, though single readings can be large; an effect the other way counts as inactive or inconclusive.

What was measured:
[1] = biological target: Metallo-beta-lactamase type 2 (Klebsiella pneumoniae) (UniProt C7C422); experiment: qHTS to identify inhibitors of the New Delhi Metallo-beta-lactamase (NDM): assay validation screen against the NCATS LOPAC Collection (AID 1794843);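 note: nitrocefin turnover by NDM-1 measured as 485 nm absorbance at plateau; series mostly up to about 38 µM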
Summary of the method: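 Enzyme 2 nM final, 50 mM HEPES pH 7.0, 1 uM ZnSO4, 0.01% Tween20; cpds in DMSO, preincub w/ enzyme; + nitrocefin (50 uM stock); A485 at plateau; no-enzyme column as blank.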

[2] = biological target: Glutathione peroxidase 1 (Homo sapiens) (UniProt P07203); experiment: Primary qHTS Assay for Inhibitors of Recombinant Selenoprotein Glutathione Peroxidase 1 (GPX1) (AID 1845191); note: nearly all actives have a fitted effect of over 65% in size; note: potency is the fitted concentration of half-maximal effect
Summary of the method: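 GPX1 10 nM, GR 100 nM, GSH 1 mM, NADPH 0.5 mM, CHP 0.5 mM (final). 30-min cpd preincubation, RT. Ex340/Em450 read t=0, t=15 min.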

[3] = biological target: Phospholipid hydroperoxide glutathione peroxidase GPX4 (Homo sapiens) (UniProt P36969); experiment: Primary qHTS Assay for Inhibitors of Recombinant Selenoprotein Glutathione Peroxidase 4 (GPX4) (AID 1845192); note: nearly all actives have a fitted effect of over 65% in size; note: potency is the fitted concentration of half-maximal effect
Summary of the method: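 qHTS, GR-coupled: GPX4 200 nM + cpd 30 min RT → GSH 1 mM, NADPH 0.5 mM, GR 100 nM → CHP 0.5 mM start; fluor 340/450 at t0 and t15 min; no-enzyme wells as control.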

[4] = Quantitative High-Throughput drug screen in 47 multiple myeloma cell lines against the NCATS MIPE library collection: FR4_PLB cell viability assay (AID 1918924; note: nearly all actives have a fitted effect of over 35% in size; note: potency is the fitted concentration of half-maximal effect)
Summary of the method: (§1)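 qHTS of the MIPE 4.0 collection: 500 myeloma cells/well, 48 h drug exposure at 37C in 5% CO2, then CellTiter-Glo for 5 min at room temperature before luminescence reading.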

[5] = Quantitative High-Throughput drug screen in 47 multiple myeloma cell lines against the NCATS MIPE library collection: Delta47_JCRB cell viability assay (AID 1918925; note: nearly all actives have a fitted effect of over 45% in size; note: potency is the fitted concentration of half-maximal effect)
Summary of the method: (§2)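 Approved and investigational drugs from MIPE 4.0 were added by pin tool to 500 cells per well. After 48 hours at 37C, ATP-based CellTiter-Glo luminescence indicated remaining viability.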

[6] = Quantitative High-Throughput drug screen in 47 multiple myeloma cell lines against the NCATS MIPE library collection: EJM_DSMZ cell viability assay (AID 1918926; note: nearly all actives have a fitted effect of over 30% in size; note: potency is the fitted concentration of half-maximal effect)
Summary of the method: as §2

[7] = Quantitative High-Throughput drug screen in 47 multiple myeloma cell lines against the NCATS MIPE library collection: AMO1_DSMZ cell viability assay (AID 1918927; note: nearly all actives have a fitted effect of over 30% in size; note: potency is the fitted concentration of half-maximal effect)
Summary of the method: as §2

[8] = Quantitative High-Throughput drug screen in 47 multiple myeloma cell lines against the NCATS MIPE library collection: ARD_JJKsccE7 cell viability assay (AID 1918929; note: potency is the fitted concentration of half-maximal effect)
Summary of the method: as §2

[9] = Quantitative High-Throughput drug screen in 47 multiple myeloma cell lines against the NCATS MIPE library collection: Karpas620_DSMZ cell viability assay (AID 1918959); note: nearly all actives have a fitted effect of over 30% in size; note: potency is the fitted concentration of half-maximal effect
Summary of the method: as §1

[10] = biological target: Luciferin 4-monooxygenase (Photinus pyralis) (UniProt P08659); experiment: Primary firefly luciferase (FLuc) qHTS assay for identification of artifact compounds. (AID 1845220); details: outcome: dose series up to 54.1 µM unless noted; note: nearly all actives have a fitted effect of over 60% in size
Summary of the method: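 qHTS, 15 min compound preincubation with substrate (10 uM luciferin, 10 uM ATP) at RT, then 10 nM FLuc; 5 min; luminescence; % inhibition vs no-enzyme/DMSO controls, 4-parameter Hill fit.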

[11] = Primary redox qHTS assay for identification of artifact compounds. (AID 1845223)
Summary of the method: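 Redox-cycling detection via DTT (250 uM final) oxidation coupled to Amplex Red (25 uM)/HRP (250 mU/mL) in HBSS. 15 min preincubation plus 30 min after DTT, room temperature. Ex/Em 525/598 nm; 4-parameter Hill fit against DMSO and 10 uM DA3003.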

[12] = Primary fluorescence-based thiol-reactive (MSTI) qHTS assay for identification of artifact compounds. (AID 1845221);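 note: series mostly up to about 54 µM; thiol-reactive compounds lower the probe fluorescence signal; nearly all actives have a fitted effect of over 65% in size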
Summary of the method: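 Probe: MSTI 4 uM, PBS pH 7.4, 2% DMSO. Incubation 1 h, RT, light-protected. Readout fluorescence 525/598 nm.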

[13] = Quantitative High-Throughput drug screen in 47 multiple myeloma cell lines against the NCATS MIPE library collection: ARP1_JJKsccF8 cell viability assay (AID 1918928; note: potency is the fitted concentration of half-maximal effect; nearly all actives have a fitted effect of over 40% in size)
Summary of the method: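 500 cells/well; MIPE 4.0 library pinned in; 48 h, 37 °C, 5% CO2; CellTiter-Glo ATP luminescence. Controls: DMSO = 100% viability, medium only = 0%.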

Measured: Potency

Sequence of Metallo-beta-lactamase type 2 (Klebsiella pneumoniae) (C7C422 whole entry, looked up): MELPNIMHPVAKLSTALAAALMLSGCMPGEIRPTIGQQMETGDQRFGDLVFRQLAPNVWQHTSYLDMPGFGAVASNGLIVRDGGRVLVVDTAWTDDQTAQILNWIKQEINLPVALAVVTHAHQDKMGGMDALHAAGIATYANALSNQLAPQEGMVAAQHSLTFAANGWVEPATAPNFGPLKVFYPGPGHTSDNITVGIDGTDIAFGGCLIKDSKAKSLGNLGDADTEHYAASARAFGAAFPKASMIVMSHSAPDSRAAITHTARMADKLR
Sequence of Phospholipid hydroperoxide glutathione peroxidase GPX4 (Homo sapiens) (P36969 whole entry, looked up): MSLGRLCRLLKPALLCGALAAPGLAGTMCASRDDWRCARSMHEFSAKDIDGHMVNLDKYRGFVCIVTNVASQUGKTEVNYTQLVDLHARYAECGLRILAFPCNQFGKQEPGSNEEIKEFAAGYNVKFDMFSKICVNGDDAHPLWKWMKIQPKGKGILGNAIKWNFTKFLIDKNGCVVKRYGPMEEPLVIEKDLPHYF
Sequence of Glutathione peroxidase 1 (Homo sapiens) (P07203 whole entry, looked up): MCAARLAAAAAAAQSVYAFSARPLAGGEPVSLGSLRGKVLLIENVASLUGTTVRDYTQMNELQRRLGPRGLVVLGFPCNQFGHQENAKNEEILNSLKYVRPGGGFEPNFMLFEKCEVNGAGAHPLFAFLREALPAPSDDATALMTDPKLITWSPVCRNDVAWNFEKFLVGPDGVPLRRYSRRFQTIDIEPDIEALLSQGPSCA

NC(N)=NOCCC(N)C(=O)O (stereo unspecified)
inactive: [1] | [2] | [3]

NC(=O)CN1CC(O)CC1=O (stereo unspecified)
inactive: [1] | [2] | [3]

CS(=N)(=O)CC[C@H](N)C(=O)O (stereo partly specified)
inactive: [1] | [2] | [3]

O=C(O)COc1ccccc1
inactive: [2] | [3]

CC[C@@]1(O)C(=O)OCc2c1cc1n(c2=O)Cc2cc3ccccc3nc2-1
active: [4] 296 nM | [5] 74.3 nM | [6] 209 nM | [7] 23.5 nM | [8] 372 nM | [9] 418 nM
inactive and 9.04 µM (active): [3]
inactive: [1] | [2]

CC(=O)[C@H]1CCC2C3CC[C@H]4C[C@H](O)CC[C@]4(C)C3CC[C@@]21C (stereo partly specified)
inactive: [1] | [2] | [3]

NCCc1c[nH]c2ccc(O)cc12
inactive: [1] | [2] | [3]

CC[C@@H](C(N)=O)N1CCCC1=O
not listed: [10] | [11] | [12] | [13]
inactive: all other assays above

O=C(O)C(Cl)Cl
inactive: [2]

C[N+]1(C)C2CCC1CC(OC(=O)C(CO)c1ccccc1)C2 (stereo unspecified)
inactive: [1] | [2] | [3]

NC(CP(=O)(O)O)C(=O)O (stereo unspecified)
inactive: [2] | [3]

O=C(Cc1ccc(Cl)c(Cl)c1)N1CCCCC1CN1CCCC1 (stereo unspecified)
inactive: [1] | [2] | [3]

CC(=O)NCCc1c[nH]c2ccccc12
inactive: [1] | [2] | [3] | [10] inactive [at 86.2 µM] | [11]

C#CCOC(=O)C1=CCCN(C)C1
inactive: [1] | [2] | [3]

C=CCC1=C(C)C(OC(=O)C2C(C=C(C)C)C2(C)C)CC1=O (stereo unspecified)
inactive: [2] | [3]

Cc1cc(O)ccc1Cl
inactive: [2] | [3]

S=C(SSC(=S)N1CCCCC1)N1CCCCC1
active: [2] 12800 nM

O=[N+]([O-])c1ccc([As](=O)(O)O)cc1
inactive: [2] | [3]

O=C(N[C@H]1CN2CCC1CC2)c1ccc(Cl)cc1
not listed: [5] | [7] | [13]
inactive: all other assays above

CCCN1CCC[C@H](c2cccc(O)c2)C1
inactive: [1] | [2] | [3]

COc1ccc2c(c[n+](C)c3c4cc5c(cc4ccc23)OCO5)c1OC
inactive: [1] | [2] | [3]
active: [4] 4180 nM | [5] 9350 nM | [6] 2960 nM | [13] 2960 nM | [8] 7430 nM | [9] 5900 nM
